Results from PubChem BioAssay (EPA / NIEHS).
Active and inactive are the calls of the source. The calls were made as follows: active = hit-call score of the fitted dose curve at least 0.9, where 1 is the maximum; inactive = score below 0.9.

Columns and labels:
Conditions in all cases: mRNA level, 48 h; actives raise or lower the signal
[1] = read-out: 3-Hydroxy-3-Methylglutaryl-CoA Synthase 2 (HMGCS2), HMGCS2 (gene 3158); experiment: LTEA_HepaRG_HMGCS2: Life Technologies and Expression Analysis (LTEA) Assay for 3-Hydroxy-3-Methylglutaryl-CoA Synthase 2 (HMGCS2) using HepaRG (AID 2283504)
In short: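 This steatosis marker was read as HMGCS2 mRNA change in HepaRG cells treated 48 h with up to 100 uM chemical. Normalisation used housekeeping genes; activity in either direction was fitted relative to 0.5% DMSO vehicle.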

[2] = read-out: Insulin Like Growth Factor 1 (IGF1), IGF1 (gene 3479); experiment: LTEA_HepaRG_IGF1: Life Technologies and Expression Analysis (LTEA) Assay for Insulin Like Growth Factor 1 (IGF1) using HepaRG (AID 2283506)
In short: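 qRT-PCR readout of IGF1 mRNA, normalized to three housekeeping genes, after 48 h chemical exposure of HepaRG cells. Concentrations: 8-point half-log series, top 100 uM, 0.5% DMSO vehicle. Gain or loss fitted against DMSO baseline.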

[3] = read-out: Interleukin 6 (IL6), IL6 (gene 3569); experiment: LTEA_HepaRG_IL6: Life Technologies and Expression Analysis (LTEA) Assay for Interleukin 6 (IL6) using HepaRG (AID 2283509)
In short: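 qRT-PCR read-out of IL6 transcript, normalized to three housekeeping genes, after 48 h chemical exposure of HepaRG cells; 8-point half-log series, top 100 uM, 0.5% DMSO vehicle. Bidirectional curve fitting against DMSO baseline.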

[4] = read-out: Potassium channel subfamily K member 1 (KCNK1), KCNK1 (gene 3775); experiment: LTEA_HepaRG_KCNK1: Life Technologies and Expression Analysis (LTEA) Assay for Potassium channel subfamily K member 1 (KCNK1) using HepaRG (AID 2283511)
In short: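 HepaRG, 48 h exposure, 8-pt half-log series top 100 uM, 0.5% DMSO vehicle, duplicates. Readout: KCNK1 transcript by qRT-PCR (Fluidigm array), housekeeping-normalized; bidirectional curve fit relative to DMSO baseline.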

[5] = read-out: Keratin 19 (KRT19), KRT19 (gene 3880); experiment: LTEA_HepaRG_KRT19: Life Technologies and Expression Analysis (LTEA) Assay for Keratin 19 (KRT19) using HepaRG (AID 2283512)
In short: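 Readout is qRT-PCR of KRT19 mRNA, normalized to ACTB, GAPDH and POLR2A, from HepaRG cells treated 48 h with eight-point half-log dilutions topping at 100 uM. Activity in either direction is scored relative to 0.5% DMSO vehicle.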

[6] = read-out: Lipase C (LIPC), LIPC (gene 3990); experiment: LTEA_HepaRG_LIPC: Life Technologies and Expression Analysis (LTEA) Assay for Lipase C (LIPC) using HepaRG (AID 2283514)
In short: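 HepaRG, 48 h exposure, 8-pt half-log series from 100 uM in 0.5% DMSO, duplicates. Readout: LIPC mRNA by Fluidigm qRT-PCR, housekeeping-normalized (ACTB/GAPDH/POLR2A). Gain or loss fitted bidirectionally against DMSO baseline.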

[7] = read-out: Lipoprotein lipase (LPL), LPL (gene 4023); experiment: LTEA_HepaRG_LPL: Life Technologies and Expression Analysis (LTEA) Assay for Lipoprotein lipase (LPL) using HepaRG (AID 2283515)
In short: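 HepaRG, 48 h exposure, 8-pt half-log dilutions from 100 uM, 0.5% DMSO vehicle, duplicates; qRT-PCR (Fluidigm array) of LPL mRNA vs housekeeping genes; bidirectional curve fit relative to DMSO baseline.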

[8] = read-out: matrix metalloproteinase-10 (MMP10), MMP10 (gene 4319); experiment: LTEA_HepaRG_MMP10: Life Technologies and Expression Analysis (LTEA) Assay for matrix metalloproteinase-10 (MMP10) using HepaRG (AID 2283517)
In short: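 Transcript levels come from Fluidigm qRT-PCR normalized to three housekeeping genes, with curves fitted bidirectionally against 0.5% DMSO. Human HepaRG cells were dosed for 48 hours at concentrations up to 100 uM.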

MYC, MYC (gene 4609) = experiment: LTEA_HepaRG_MYC: Life Technologies and Expression Analysis (LTEA) Assay for MYC using HepaRG (AID 2283518)
In short: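 Expression changes were scored by TaqMan qRT-PCR with ACTB, GAPDH and POLR2A normalization. Cultures in serum-free induction medium received duplicate 8-point concentration series, highest 100 uM, for 48 h; DMSO (0.5%) served as baseline.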

[9] = read-out: matrix metalloproteinase-3 (MMP3), MMP3 (gene 4314); experiment: LTEA_HepaRG_MMP3: Life Technologies and Expression Analysis (LTEA) Assay for matrix metalloproteinase-3 (MMP3) using HepaRG (AID 2283519)
In short: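 qRT-PCR read-out of MMP3 mRNA (normalised to three housekeeping genes) in HepaRG liver cells after 48 h chemical exposure; 8-point half-log series, top 100 uM, 0.5% DMSO vehicle. Bidirectional curve fitting against DMSO baseline.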

[10] = read-out: Nuclear factor NF-kappa-B p105 subunit (Homo sapiens) (UniProt P19838); experiment: LTEA_HepaRG_NFKB1: Life Technologies and Expression Analysis (LTEA) Assay for Nuclear Factor Kappa B Subunit 1 (NFKB1) using HepaRG (AID 2283521)
In short: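 Human HepaRG cells receive eight half-log concentrations, highest 100 uM, for 48 h. NFKB1 expression is then quantified by qRT-PCR and analysed for up- or down-regulation relative to 0.5% DMSO vehicle.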

[11] = read-out: Protein phosphatase 2A (PPP2R4), PTPA (gene 5524); experiment: LTEA_HepaRG_PPP2R4: Life Technologies and Expression Analysis (LTEA) Assay for Protein phosphatase 2A (PPP2R4) using HepaRG (AID 2283522)
In short: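 HepaRG, 48 h exposure, 8-pt half-log series from 100 uM, 0.5% DMSO vehicle, duplicates. Readout: PPP2R4 mRNA, Fluidigm qRT-PCR, housekeeping-normalized. Bidirectional curve fit vs DMSO baseline.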

[12] = read-out: Phosphatase and tensin (PTEN), PTEN (gene 5728); experiment: LTEA_HepaRG_PTEN: Life Technologies and Expression Analysis (LTEA) Assay for Phosphatase and tensin (PTEN) using HepaRG (AID 2283523)
In short: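 HepaRG, 48 h exposure, 8-pt half-log series from 100 uM top, 0.5% DMSO vehicle, duplicates. Readout: Fluidigm qRT-PCR of PTEN transcript; housekeeping normalization (ACTB, GAPDH, POLR2A). Gain or loss fitted relative to DMSO baseline.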

[13] = read-out: Insulin-like growth factor-binding protein 1 (IGFBP1), IGFBP1 (gene 3484); experiment: LTEA_HepaRG_IGFBP1: Life Technologies and Expression Analysis (LTEA) Assay for Insulin-like growth factor-binding protein 1 (IGFBP1) using HepaRG (AID 2283508)
In short: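 HepaRG, 48 h, 8 conc. (max 100 uM, half-log), duplicates, 0.5% DMSO. Readout: TaqMan qRT-PCR, ACTB/GAPDH/POLR2A normalisation. Fit: bidirectional vs DMSO.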

[14] = read-out: Interleukin 6 Receptor (IL6R), IL6R (gene 3570); experiment: LTEA_HepaRG_IL6R: Life Technologies and Expression Analysis (LTEA) Assay for Interleukin 6 Receptor (IL6R) using HepaRG (AID 2283510);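 as to AC50: differentiated human HepaRG liver cells in serum-free induction medium; TaqMan qRT-PCR signal normalized to ACTB GAPDH and POLR2A housekeeping genes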
In short: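 HepaRG, 48 h exposure, 8-pt half-log series, top 100 uM, 0.5% DMSO vehicle, duplicates. Read-out: TaqMan qRT-PCR of IL6R transcript, housekeeping-gene normalized. Gain or loss fitted relative to DMSO baseline.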

[15] = read-out: JUN Transcription Factor, JUN (gene 3725); experiment: LTEA_HepaRG_JUN: Life Technologies and Expression Analysis (LTEA) Assay for JUN Transcription Factor using HepaRG (AID 2283513)
In short: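 HepaRG, 48 h exposure, 8-pt half-log series top 100 uM, 0.5% DMSO, duplicate. JUN mRNA by qRT-PCR (Fluidigm), housekeeping-normalized (ACTB/GAPDH/POLR2A); bidirectional curve fit vs DMSO baseline.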

[16] = read-out: MicroRNA 122 (MIR122), gene 406906; experiment: LTEA_HepaRG_MIR122: Life Technologies and Expression Analysis (LTEA) Assay for MicroRNA 122 (MIR122) using HepaRG (AID 2283516); also: the transcript read is the microRNA miR-122
In short: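 qRT-PCR read-out (TaqMan, Fluidigm array), normalized to three housekeeping genes; HepaRG cells dosed 48 h at 8 concentrations up to 100 uM in 0.5% DMSO, duplicate; gain or loss fitted against DMSO baseline.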

[17] = read-out: Paternally Expressed 10 (PEG10), PEG10 (gene 23089); experiment: LTEA_HepaRG_PEG10: Life Technologies and Expression Analysis (LTEA) Assay for Paternally Expressed 10 (PEG10) using HepaRG (AID 2283520);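 as to AC50: differentiated HepaRG human liver cells in serum-free induction medium with 0.5% DMSO; PEG10 transcript by qRT-PCR normalised to ACTB GAPDH and POLR2A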
In short: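 qRT-PCR read-out: PEG10 mRNA normalised to three housekeeping genes, fitted bidirectionally against 0.5% DMSO vehicle. HepaRG cells received test chemicals for 48 h in serum-free induction medium, 8 points, top 100 uM, half-log steps.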

[18] = read-out: Intercellular Adhesion Molecule 1 (ICAM1), ICAM1 (gene 3383); experiment: LTEA_HepaRG_ICAM1: Life Technologies and Expression Analysis (LTEA) Assay for Intercellular Adhesion Molecule 1 (ICAM1) using HepaRG (AID 2283507)
In short: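 Using the human liver line HepaRG, compounds are tested in duplicate over 48 h at concentrations up to 100 uM. Expression is determined by TaqMan qRT-PCR, normalized to endogenous controls, and analysed relative to 0.5% DMSO vehicle.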

Measured: AC50

Sequence of Nuclear factor NF-kappa-B p105 subunit (Homo sapiens) (P19838 whole entry, looked up): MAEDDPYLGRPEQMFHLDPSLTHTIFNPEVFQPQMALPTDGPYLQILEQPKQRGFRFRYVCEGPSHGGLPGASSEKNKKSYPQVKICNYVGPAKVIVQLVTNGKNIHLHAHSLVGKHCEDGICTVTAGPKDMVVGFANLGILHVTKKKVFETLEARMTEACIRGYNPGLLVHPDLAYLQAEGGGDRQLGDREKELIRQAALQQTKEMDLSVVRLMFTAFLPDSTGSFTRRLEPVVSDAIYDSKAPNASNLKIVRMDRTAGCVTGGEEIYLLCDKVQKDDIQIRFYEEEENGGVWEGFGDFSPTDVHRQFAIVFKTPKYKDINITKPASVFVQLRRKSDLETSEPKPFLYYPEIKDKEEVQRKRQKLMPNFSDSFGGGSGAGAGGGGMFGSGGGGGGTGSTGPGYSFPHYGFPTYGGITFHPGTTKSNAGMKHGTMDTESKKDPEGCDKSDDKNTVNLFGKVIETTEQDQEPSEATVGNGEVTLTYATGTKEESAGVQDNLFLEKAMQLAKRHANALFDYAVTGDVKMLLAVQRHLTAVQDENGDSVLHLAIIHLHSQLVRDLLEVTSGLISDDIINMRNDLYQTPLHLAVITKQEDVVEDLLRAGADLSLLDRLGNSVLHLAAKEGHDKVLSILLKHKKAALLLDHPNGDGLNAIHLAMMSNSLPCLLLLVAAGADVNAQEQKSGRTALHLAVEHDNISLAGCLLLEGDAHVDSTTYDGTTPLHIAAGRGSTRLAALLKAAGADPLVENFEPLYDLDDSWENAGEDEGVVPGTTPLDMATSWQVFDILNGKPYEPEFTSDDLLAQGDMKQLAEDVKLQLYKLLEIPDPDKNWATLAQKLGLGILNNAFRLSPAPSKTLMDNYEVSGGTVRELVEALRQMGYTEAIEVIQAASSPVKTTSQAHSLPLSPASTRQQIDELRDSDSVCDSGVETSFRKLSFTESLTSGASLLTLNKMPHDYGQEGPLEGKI

CC[C@H]1OC(=O)[C@H](C)[C@@H](O[C@H]2C[C@@](C)(OC)[C@@H](O)[C@H](C)O2)[C@H](C)[C@@H](O[C@@H]2O[C@H](C)C[C@H](N(C)C)[C@H]2O)[C@](C)(O)C[C@@H](C)C(=O)[C@H](C)[C@@H](O)[C@]1(C)O
not listed: [13] | [14] | [15] | [16] | [17] | [18]
inactive: all other assays above

CCCCCCCCCCCCCCCO
not listed: [9] | [17] | [18]
inactive: all other assays above

CCCC(=O)OCC
not listed: [9] | [10] | [14] | [16] | [17] | [18]
inactive: all other assays above

CCN(C(=O)c1cc(C)cc(OC[C@H](C)Nc2ccncc2)c1)C(C)C
active: [1] 33.8 µM | [2] 33.8 µM | [3] 33.8 µM | [5] 19.3 µM | [6] 33.8 µM | [7] 33.8 µM | [8] 33.8 µM
inactive: [4] | [15] | MYC, MYC (gene 4609) | [9] | [10] | [11] | [12]

O=C(O)c1cccc(Oc2ccccc2)c1
not listed: [9] | [14] | [18]
inactive: all other assays above

CCOC(=O)c1ccc(C2CCC(NC[C@H](O)COc3ccc(O)c(NS(C)(=O)=O)c3)CC2)cc1 (stereo not given in full)
active: [5] 2.04 µM
not listed: [10] | [13] | [14] | [16] | [18]
inactive: all other assays above

CC(C)(O)c1coc(S(=O)(=O)NC(=O)Nc2c3c(cc4c2CCC4)CCC3)c1
active: [17] 50 µM
not listed: [9] | [14] | [16] | [18]
inactive: all other assays above

CCc1cc(SCc2sc(-c3ccc(C(F)(F)F)cc3)nc2CN2CCN(c3ccc(OC)cc3)CC2)ccc1OCC(=O)O
inactive: [9]
active: [1] 77.1 µM | [2] 73.8 µM | [3] 86 µM | [14] 26.2 µM | [4] 9.11 µM | [5] 94 µM | [15] 88.8 µM | [6] 7.95 µM | [7] 27.9 µM | [8] 7.31 µM | MYC, MYC (gene 4609) 7.43 µM | [17] 93.6 µM | [10] 91 µM | [11] 22.4 µM | [12] 24.6 µM

Nc1cccc(N)c1
not listed: [9] | [13] | [17] | [18]
inactive: all other assays above

Cn1c(=O)cc(Oc2ccc(F)cc2F)c2cnc(NCC(C)(C)O)nc21
active: [2] 12.6 µM | [5] 18.3 µM | [7] 9.98 µM | MYC, MYC (gene 4609) 22.1 µM
not listed: [9] | [10] | [13] | [14] | [18]
inactive: all other assays above

Oc1ccc2c(c1)-c1ccccc1C2
active: [5] 25 µM | [7] 25.2 µM | MYC, MYC (gene 4609) 33.3 µM
not listed: [9] | [10] | [18]
inactive: all other assays above

CC(C)=CCCC(C)=CC=O
not listed: [10] | [14] | [17] | [18]
inactive: all other assays above

CCCN(C1CCN(C(=O)C2CCNCC2)CC1)[C@@H]1CCc2ccc(OC)cc2C1
inactive: [4] | [15] | [7] | [8] | [9] | [11] | [12]
active: [2] 50 µM | [18] 77.4 µM | [3] 84.2 µM | [5] 13.6 µM | [6] 69.6 µM | MYC, MYC (gene 4609) 89.5 µM | [17] 60.2 µM | [10] 0.304 µM

CCCCC(CC)COC(=O)c1ccc(C(=O)OCC(CC)CCCC)cc1 (stereo not given)
not listed: [10] | [13] | [16] | [17] | [18]
inactive: all other assays above

COCCOc1cc2cc(C(=O)NC3CCN(C(C)C)CC3)n(CC(=O)Nc3ccc(Cl)cn3)c2cn1
active: [1] 47.2 µM | [2] 13.8 µM | [5] 7.89 µM | [6] 45 µM | [7] 8.93 µM | [16] 45 µM | [12] 45 µM
inactive: [3] | [4] | [15] | [8] | MYC, MYC (gene 4609) | [10] | [11]
